Source: PubChem BioAssay (NMMLSC)
Sampled rows, rich in hits. Any-hit rate of the full collection: about 1.2%.
RGS8-Gao reg – regulators of human RGS8-Galphao interaction | P09471 | multiplexed bead flow cytometry, RGS8-Galphao binding; actives lie on both sides | response (percent of control binding), % at 10 µM | 0.34% of 220,000 active | AID 1423; in the data active means response below about 60% or above about 140%; inactive means in between;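 further: Galphao activated as the GDP aluminium fluoride complex binding bead-coupled RGS8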
Target sequence (P09471 whole entry, looked up): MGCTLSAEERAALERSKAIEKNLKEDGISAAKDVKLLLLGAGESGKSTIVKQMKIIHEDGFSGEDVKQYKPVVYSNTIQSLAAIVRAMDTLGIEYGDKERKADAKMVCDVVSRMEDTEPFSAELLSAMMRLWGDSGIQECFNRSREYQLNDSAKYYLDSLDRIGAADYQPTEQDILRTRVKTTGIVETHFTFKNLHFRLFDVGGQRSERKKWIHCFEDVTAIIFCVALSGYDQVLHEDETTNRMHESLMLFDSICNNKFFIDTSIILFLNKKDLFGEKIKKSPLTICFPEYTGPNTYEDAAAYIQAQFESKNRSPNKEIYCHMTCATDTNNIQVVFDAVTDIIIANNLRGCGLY
Avidin fluor – avidin bead compound fluorescence profile. fluorescence (KMESF) at 10 µM. 0.38% of 220,000 active. Avidin beads, compound fluorescence 488/530 nm, flow cytometry; active compounds read high. AID 1775; in the data active means fluorescence above about 47
RGS16-Gao – RGS16-Galphao interaction regulator (human). O15492+P09471. binding response (% of control), % at 10 µM. AID 1441. bead-based flow cytometry RGS16-Galphao binding, fluorescence; actives lie on both sides. 0.38% of 220,000 active;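 further: Galphao activated by GDP with aluminum fluoride before binding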
Target sequence (O15492 whole entry, looked up): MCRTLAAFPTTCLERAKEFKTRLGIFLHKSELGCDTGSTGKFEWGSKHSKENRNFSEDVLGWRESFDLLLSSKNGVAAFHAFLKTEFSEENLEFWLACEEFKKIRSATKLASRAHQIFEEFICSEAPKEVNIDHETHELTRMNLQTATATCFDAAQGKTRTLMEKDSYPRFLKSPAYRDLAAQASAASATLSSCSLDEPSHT
Target sequence (P09471 whole entry, looked up): as the sequence (P09471 whole entry, looked up) above
RGS4-Gao reg – modulates binding of RGS4 to human Galphao; P09471; Multiplexed bead flow cytometry; actives lie on both sides; binding response (% of control), % at 10 µM; 0.33% of 220,000 active; AID 1415; in the data active means binding response below about 49% or above about 150%; inactive means in between;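 further: fluorescent Galphao activated with aluminum fluoride binding bead-coupled RGS4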
GSH bead fluor – compound fluoresces at 488/530 nm on GSH beads. AID 1776. fluorescence (KMESF) at 10 µM. 0.25% of 190,000 active. GSH beads flow cytometry, compound fluorescence 488/530 nm; active compounds read high; in the data active means fluorescence above about 89;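 further: glutathione beads carrying GST-tagged Bcl family fusion proteins plus one bare bead set; values are compound well signal with DMSO vehicle wells as background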
RGS7-Gao – regulators of human RGS7-Galphao interaction. 0.35% of 220,000 active. P09471. binding response (% of control), % at 10 µM. AID 1439. Multiplexed bead flow cytometry, RGS7-Galphao binding; actives lie on both sides; in the data active means binding response below about 49% or above about 150%; inconclusive means no clear call, values can overlap the other calls; inactive means in between;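 further: fluorescent Galphao held in activated GDP-AlF4 state binding bead-coupled RGS7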
RGS4-Gao HTS – regulators of human RGS4-Galphao interaction. shares compounds with RGS16-Gao. multiplexed bead flow cytometry, RGS–Galpha-o binding. RGS4–Galpha-o binding response, % at 10 µM. 99% of 1,600 active;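 further: fluorescently labeled Galpha-o bound to GDP with aluminium fluoride binding biotinylated RGS beads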
Avidin counter – counter-screen: compounds disrupting biotin binding to avidin beads; shares compounds with RGS16-Gao; streptavidin beads, fluorescein-biotin binding, flow cytometry; inhibition, % at 10 µM; 1,700 tested, under 10 active; AID 1783;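 active means inhibition above 50%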;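 further: median green fluorescence of gated singlet beads compared with DMSO control wells; 0% = DMSO wells and 100% = complete loss of bead fluorescence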
RGS8-Gao single – RGS8-Galphao interaction regulation, single point confirmation; shares compounds with RGS16-Gao; bead-based flow cytometry RGS8-Galphao binding, fluorescence; actives lie on both sides; binding response (% of control), % at 10 µM; 3% of 1,700 active; AID 1836; in the data active means binding response below about 72% or above about 130%; inactive means in between;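 further: Galphao activated as GDP AlF4 complex before binding bead RGS8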
RGS7-Gao single – confirmation of regulators of human RGS7-Galphao interaction. shares compounds with RGS16-Gao. 7.8% of 1,700 active. response (percent of control binding), % at 10 µM. bead-based flow cytometry RGS7-Galphao binding; actives lie on both sides; in the data active means response below about 75% or above about 130%; inactive means in between;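 further: fluorescent Galphao activated with GDP and aluminum fluoride binding bead-coupled RGS7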
RGS16-Gao single – confirmation of regulators of human RGS16-Galphao interaction | 4% of 1,700 active | shares compounds with RGS16-Gao | response (% of control binding), % at 10 µM | bead-based flow cytometry, RGS16-Galphao binding; actives lie on both sides; in the data active means response below about 74% or above about 130%; inactive means in between;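 further: Galphao activated as the GDP aluminium fluoride complex binding bead-coupled RGS16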
RGS4-Gao single – confirmation of regulators of human RGS4-Galphao interaction. shares compounds with RGS16-Gao. binding response (% of control), % at 10 µM. RGS4-Galphao binding, multiplexed bead flow cytometry; actives lie on both sides. 4% of 1,700 active. AID 1840; in the data active means binding response below about 74% or above about 130%; inactive means in between
RGS19-Gao conf – RGS19-Galphao interaction regulation, single point confirmation | shares compounds with RGS16-Gao | bead-based flow cytometry RGS19-Galphao binding; actives lie on both sides | response (percent of control binding), % at 10 µM | 5% of 1,700 active; in the data active means response below about 50% or above about 160%; inactive means in between;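 further: 100% = no compound control and 0% = blank background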
Active calls of the source: *; i = inactive; ? = inconclusive; . = not tested or not shown; [ ] = another dose, or the depositor's remark. Unless noted, how the calls were made is not given here.

SMILES | RGS8-Gao reg | Avidin fluor | RGS16-Gao | RGS4-Gao reg | GSH bead fluor | RGS7-Gao | Avidin counter | RGS8-Gao single | RGS7-Gao single | RGS16-Gao single | RGS4-Gao single | RGS19-Gao conf | others
COc1ccc(C(=O)CNc2ccc(C)cc2C)cc1 | 99 | 8 | 102 | 101 | . | ? | . | . | . | . | . | .
COc1ccc2oc3cc(C)[n+]([O-])c(-c4ccc(Cl)cc4)c3c2c1 | 78 | -1 | 90 | 41* | 11 | 52 | i | 105 | 114 | 112 | 111 | 107
Nc1ccc(-c2nc3ccc(N)cc3o2)cc1 | 47* | 0 | 40 | 50 | 7 | 1.9* | 0 | 106 | 105 | 108 | 103 | 105 | RGS4-Gao HTS=50*
COc1ccccc1NC(=O)Nc1ccnn1Cc1cccs1 | 6.0* | -5 | -55* | -59* | 31 | -20* | 0 | 98 | 94 | 97 | 98 | 94
C/C(=N\NC(=O)c1nn(C)c(C)c1Br)c1cccc(NC(=O)c2ccc(F)cc2)c1 | 140 | 5 | 253*[activator] | 114 | 6 | 112 | 1 | 101 | 104 | 101 | 102 | 93 | RGS4-Gao HTS=114*
NCCCC(=O)O | 105 | 7 | 116 | 103 | 20 | 103 | . | . | . | . | . | .
Cc1cc2cc(C#N)c(N3CCN(S(C)(=O)=O)CC3)nc2cc1C | 97 | 6 | 94 | 101 | 11 | 101 | . | . | . | . | . | .
COc1ccc(NC(=O)N2CCN(C(=O)C(Cc3ccc(F)cc3)NC(C)=O)CC2)cc1 (stereo not drawn) | 104 | 13 | 108 | 104 | 12 | 98 | . | . | . | . | . | .
Cc1ccc(C2NC(=O)CCC2[N+](=O)[O-])cc1 (stereo not drawn) | 100 | 12 | 101 | 100 | 72 | 99 | . | . | . | . | . | .
Cc1nc2ccccc2c(=O)n1/N=C/c1ccncc1 | . | . | . | 132 | 31 | 135 | 0 | 102 | 112 | 103 | 106 | 109
S=C(Nc1ccc2c(c1)OCO2)Nc1ccc2c(c1)OCO2 | 141*[activator] | 10 | 146 | 142 | 22 | 159*[activator] | 0 | 100 | 103 | 99 | 102 | 92 | RGS4-Gao HTS=142*
Cc1cc(NC(=O)c2ccccc2)n(C(C)(C)C)n1 | 101 | 4 | 100 | 99 | . | ? | . | . | . | . | . | .
CC(Oc1ccc(Cl)cc1Cl)c1nc(-c2ccc(NC(=O)c3cccnc3)cc2)no1 (stereo not drawn) | 100 | 13 | 91 | 98 | 23 | 96 | . | . | . | . | . | .
COC(=O)C(F)(F)Sc1c(C)[nH]c2ccccc12 | 111 | 143* | 117 | 119 | 26 | 158*[activator] | 0 | 104 | 100 | 102 | 102 | 102 | RGS4-Gao HTS=119*
CCCn1c(N2CCN(C)CC2)nc2c1c(=O)[nH]c(=O)n2C | 102 | 11 | 99 | 106 | 19 | 101 | . | . | . | . | . | .
COc1cccc(Cn2c(C3CC3)nc3ccc(NC(=O)c4ccco4)cc3c2=O)c1 | 76 | 603* | 134 | 77 | 9 | 579*[activator] | 0 | 102 | 106 | 104 | 102 | 99 | RGS4-Gao HTS=77*
COCC(C)NS(=O)(=O)c1ccc(NC(=O)c2ccccn2)cc1 (stereo not drawn) | 98 | 10 | 98 | 98 | . | ? | . | . | . | . | . | .
CN(c1ccccc1C(=O)O)S(=O)(=O)c1ccc2c3c(cccc13)C(=O)N2 | 100 | 19 | 94 | 96 | 18 | 96 | . | . | . | . | . | .
CN(C)S(=O)(=O)c1ccc(-c2csc(N/N=C/c3ccc(O)cc3)n2)cc1 | 99 | 5 | 97 | 93 | . | ? | . | . | . | . | . | .
CCCOC(=O)c1ccc(OC(=O)c2ccco2)cc1 | 122 | 12 | i | 176*[activator] | 11 | 137 | -1 | 100 | 92 | 101 | 100 | 102
NC(=O)COn1c(SCC(N)=O)nc2ccccc2c1=O | 103 | 8 | 104 | 104 | . | ? | . | . | . | . | . | .
COc1ccc2[nH]c(=O)c(CN(C(=O)c3cccnc3)c3ccccc3C)cc2c1 | 142*[activator] | 118* | 280*[activator] | 307*[activator] | . | ? | 1 | 96 | 56* | 73* | 72* | 39*
Cc1ccc(-n2c(=O)c3ccccc3n(CC(=O)C(C)(C)C)c2=O)cc1 | 104 | 13 | 105 | 101 | 69 | 104 | . | . | . | . | . | .
COc1ccc(Cl)cc1NC(=O)C1COc2ccccc2O1 (stereo not drawn) | 100 | 9 | 103 | 102 | 12 | 103 | . | . | . | . | . | .
COC(=O)C1=C(C)N(Cc2ccco2)C(=O)/C1=C\c1ccc(N(C)C)cc1 | 130 | 14 | 231*[activator] | 111 | 7 | 110 | 0 | 100 | 98 | 102 | 101 | 106 | RGS4-Gao HTS=111*
CCCCn1nnc(NC(=S)NC(=O)c2ccc(-c3cccc(Cl)c3Cl)o2)n1 | 91 | 8 | 98 | 103 | 12 | 99 | . | . | . | . | . | .
Cc1ccc(-n2c(SCC(=O)NCCN3C(=O)CSC3=O)nnc2-c2ccccc2)cc1 | 78 | 8 | 18* | 90 | 5 | 87 | 0 | 100 | 103 | 100 | 102 | 94 | RGS4-Gao HTS=90*
CCOc1ccc2sc(NS(=O)(=O)c3ccc(OC)c(OC)c3)nc2c1 | . | . | . | . | 42 | . | 0 | 101 | 102 | 99 | 99 | 107
CCCC(CCC)C(=O)Nc1ccc2c(c1)N(C(=O)CN1CCN(C)CC1)c1ccccc1CC2 | 129 | 6 | 253*[activator] | 121 | 24 | 119 | 1 | 105 | 104 | 102 | 102 | 100 | RGS4-Gao HTS=121*
